PNC inhibitor – blocks assembly of the perinucleolar compartment; PC3M PTB-GFP, PNC prevalence imaging, 16 h; active compounds read low; activity change (PNC), negative = inhibition, % at 10 µM; hit rate 3.1% among 140,000;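 active = readout at or below -70, meaning at least 70% loss of cells showing the perinucleolar compartment, a nuclear body marking cancer cells; inconclusive = readout between -30 and a set limit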;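 also: plate controls were DMSO wells for no effect and camptothecin positive control wells for full effect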
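Read-out is percentage of cells bearing a perinucleolar compartment, from automated 20x imaging of fixed, Hoechst-stained PC3M PTB-GFP cells. Cells were seeded 4 h, then exposed 16 h to compound (23 nl of library stock) in duplicate plates.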
ALDH1A1 block – inhibitors of human aldehyde dehydrogenase 1A1; Purified ALDH1A1, NADH fluorescence, propionaldehyde substrate; P00352; AID 1030; Potency, µM (top dose mostly 75.3 µM), without a hit: top-dose activity, negative = inhibition, actives largely listed as inhibitors; hit rate 7.3% among 220,000;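 also: potency is read from the fitted curve at half-maximal effect; plate controls were no enzyme wells and a reference inhibitor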
HPGD inh – inhibitors of human 15-hydroxyprostaglandin dehydrogenase (HPGD) | P15428 | Potency, µM, for inactives: at the highest dose activity change, negative = inhibition, actives largely listed as inhibitors | purified HPGD, NADH fluorescence kinetic, PGE2 substrate | hit rate 4.3% among 150,000; also: potency is read from the fitted curve at half-maximal effect
Target sequence (P15428 whole entry, looked up): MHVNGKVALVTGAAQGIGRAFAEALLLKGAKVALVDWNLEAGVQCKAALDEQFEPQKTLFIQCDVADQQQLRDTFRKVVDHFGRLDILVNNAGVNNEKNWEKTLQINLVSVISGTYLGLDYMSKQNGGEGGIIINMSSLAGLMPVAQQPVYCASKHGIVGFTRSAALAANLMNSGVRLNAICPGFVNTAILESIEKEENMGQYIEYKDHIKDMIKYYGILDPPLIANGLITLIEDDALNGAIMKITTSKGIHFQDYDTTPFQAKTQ
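20 nM HPGD preincubated 15 min at room temperature with compound in 50 mM Tris-HCl pH 8, 0.01% Tween 20. Started with 1 mM NAD+ and 30 uM prostaglandin E2; NADH fluorescence (360/450 nm) read 5 times over 30-s intervals, last minus first.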
Lamin A splicing – changes lamin A minigene splicing in HeLa cells; AID 1487; HeLa LMNA splicing GFP/RFP minigene ratio, 48 h; hit rate 0.01% among 200,000; Potency, µM (top dose mostly 46.1 µM), for inactives: at the highest dose ratio change, negative = inhibition, most hits filed as inhibitors; active = well fitted inhibition curve with a large enough effect in the signal ratio, with a control signal flat, not every such curve was filed as active; inconclusive = small, poorly fitted or top-dose-only effect, or effect the other way, or a change in a side signal; the % refers to the signal ratio; also: potency is read from the fitted curve at half-maximal effect
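S3 HeLa cells stably expressing lamin A-EGFP splicing minigene plus DsRed2, 600 cells/well, 48 h compound exposure at 37C. Laser-scanning cytometry; analysed as GFP (500-530 nm)/RFP (575-640 nm) total intensity ratio; 0.5% DMSO vehicle.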
IMPase cell inh – cell-permeable inhibitors of inositol monophosphatase (IMPase). P97697. inhibition (IP1 accumulation), % at 46.1 µM. CHO-M1 cells, IP1 accumulation, HTRF TR-FRET ratio. 120,000 tested, under 10 active. AID 901; active = well fitted curve in the direction sought with a large enough effect in the signal ratio, not every such curve was filed as active; inconclusive = small, poorly fitted or top-dose-only effect, or a change in a side signal; inactive = no such curve, though single readings can be large or run the other way; the % refers to the signal ratio;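 also: cells stimulated with carbachol in lithium chloride buffer; plate controls were DMSO basal wells for no effect and reference inhibitor wells for full effect; higher means more IMPase inhibition seen as more IP1 and lower FRET ratio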
Target sequence (P97697 whole entry, looked up): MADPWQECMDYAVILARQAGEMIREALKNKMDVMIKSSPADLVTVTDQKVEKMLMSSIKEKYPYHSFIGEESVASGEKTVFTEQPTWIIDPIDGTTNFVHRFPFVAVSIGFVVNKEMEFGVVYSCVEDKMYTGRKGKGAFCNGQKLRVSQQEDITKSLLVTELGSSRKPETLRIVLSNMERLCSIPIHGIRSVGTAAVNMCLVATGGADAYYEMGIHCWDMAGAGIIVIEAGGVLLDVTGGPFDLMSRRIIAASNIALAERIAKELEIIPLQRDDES
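The IP-One HTRF competitive assay in carbachol-stimulated CHO-M1 cells quantifies cellular IP1. Compounds spanned up to 46 uM final, and activity is expressed as AC50 from concentration-response fits of the ratio and donor data.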
KinaseGlo FLuc – counter-screen: inhibitors of Kinase-Glo firefly luciferase. Q27757. Kinase-Glo luciferase, ATP luminescence, 8 min. Potency, µM (titrated, usually from 38.3 µM), without a hit: top-dose activity change, negative = inhibition, hits mostly inhibitors. hit rate 0.28% among 200,000. AID 1379; active = well fitted inhibition curve with a large enough effect; inconclusive = small, poorly fitted or top-dose-only effect; also: potency is read from the fitted curve at half-maximal effect; nearly all actives have a fitted effect of over 60% in size
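Compounds were added to a substrate mix at pH 7.2 (50 mM imidazole, 10 uM ATP, within the enzyme's linear range), followed by Kinase-Glo detection reagent; luminescence was measured after 8 minutes at ambient temperature.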
An asterisk follows results filed as active; u = inconclusive; x = no result given; [ ] = remark or other dose. Most compounds without a hit are left out; they make up all but 10% or so of the library. Unless noted, calls follow the shape of the dose curve; as a rule, active = well fitted inhibition curve with a large enough effect (not every such curve was filed as active); inconclusive = small, poorly fitted or top-dose-only effect, or another doubt; inactive = no such curve, though single readings can be large or run the other way. Unless noted, % is scaled to controls: 0 for no effect and ±100 for the full control effect.

SMILES | PNC inhibitor | ALDH1A1 block | HPGD inh | Lamin A splicing | IMPase cell inh | KinaseGlo FLuc
CS(=O)(=O)c1ccc2nc(NC3(C(F)(F)F)N=C4SCCN4C3=O)sc2c1 (stereo not given) | -106* | 5% | 0% | 3% | -8 | -2%
COc1cccc(-c2[nH]nc3c2C(c2ccsc2)C(C#N)=C(N)O3)c1 (stereo not given) | -20 | -5% | u | 15% | 8 | -1%
O=C(COC(=O)c1cc[n+]([O-])cc1)Nc1ccccc1Sc1ccccc1 | x | 11µM* | x | -7%[46 µM] | x | 0%
CCN(Cc1ccc(OC)c(F)c1)C(=O)CCl | x | 0.35µM* | x | x | x | x
[O-]/C(=C(\C(=S)NCc1ccccc1)[n+]1ccccc1)c1ccc(Cl)s1 | x | 18µM* | x | x | x | 6%
COc1cc(/C=C2\S/C(=N/S(=O)(=O)c3ccc(C)cc3)NC2=O)c([N+](=O)[O-])cc1OC | u | u | 7.1µM* | -1% | -8 | 1%
COc1ccc(C(=O)C(CN2CCOCC2)c2ccccc2)cc1 (stereo not given) | 18 | -6% | 1% | u | 9 | -7%
CN(Cc1ccccc1)C(=O)COC(=O)/C=C/c1ccco1 | x | u | x | 19%[9.22 µM] | x | 0%
COCCn1c(SCC(=O)c2ccc(F)cc2)nnc1C(C)C | u | 13µM* | -21% | 9% | -9 | -2%
Cn1c2ccccc2c2cc(C(=O)NNS(=O)(=O)c3ccc(F)cc3)sc21 | -88* | u | u | -13% | -8[1.84 µM] | 0%
COc1cc([C@@H]2c3cc4c(cc3[C@@H](O[C@@H]3O[C@H]5CO[C@@H](C)O[C@@H]5[C@@H](O)[C@H]3O)[C@@H]3COC(=O)[C@@H]23)OCO4)cc(OC)c1O | x | -1% | -10% | x | -3 | 2%
Cc1cc(C)nc(N(C#N)Cc2ccccc2)n1 | -17 | 14µM* | -19% | 11% | -1 | 1%
O=C(NCCN1CCOCC1)c1csc2c1CCCCC2 | 62 | -1% | -14% | 17% | 9 | 2%
CCCN1C(=O)/C(=C/c2ccco2)SC1=Nc1ccc(OC)cc1 | 28 | 13µM* | -6% | 8% | 9 | 6%
O=C(Nc1cccn(Cc2c(F)cccc2Cl)c1=O)NC1CCCCC1 | x | 25µM* | x | x | x | -2%
CC1CCCO1 (stereo not given) | x | -2% | -8% | x | x | x
Cn1c(N)c(C(=O)COC(=O)CCCc2c[nH]c3ccccc23)c(=O)n(C)c1=O | -80* | -5% | -8% | -2% | 6 | -3%
Cc1ccc(N2CCN(C(=S)Nc3ccccc3)CC2)cc1 | x | 0% | x | x | x | -1%
CSc1nc2c(c(=O)[nH]1)CCCC2 | -5 | 8% | -16% | 7% | 5 | 0%
O=C(/C=C/c1ccc(Br)o1)OCc1ccccc1 | 0 | u | -19% | -5% | 5 | 20%
CC(C)C[C@@H](CC(=O)N[C@H](CC(=O)N[C@@H]1CCNC[C@H]1C(=O)N[C@H](CC(=O)N[C@@H](CCC(=O)O)CC(=O)O)CC(C)C)C(C)C)NC(=O)[C@@H]1CNCC[C@H]1N | x | -5% | -9% | x | x | 1%
Cc1ccc(S(=O)(=O)/C(C#N)=C/c2c(N3CCN(C)CC3)nc3c(C)cccn3c2=O)cc1 | 7 | u | u | 7% | 12 | -2%
O=C(COc1ccc(Cl)cc1)N1CCN(S(=O)(=O)c2ccccc2)CC1 | 22 | u | -1% | -6% | 0 | 1%
C=CCn1c(=NC(=O)c2ccc(S(=O)(=O)N3CCc4ccccc4C3)cc2)sc2cc(S(N)(=O)=O)ccc21 | -17 | u | u | 5% | x | -1%
Cc1cccc(S(=O)(=O)N2CCC(CO)(Cc3ccccc3)CC2)c1 | x | 20µM* | x | -4%[46 µM] | x | 3%
Cc1cc(C)c(C#N)c(SCS(=O)Cc2ccccc2)n1 (stereo not given) | 48 | 8.9µM* | u | u | 2 | -1%
CCc1ccc(C(C)NC(=O)Cn2cnc3c(=O)n(C)c(=O)n(C)c32)cc1 (stereo not given) | -2 | 28µM* | -11% | -14% | u | -2%
Nc1nnn(Cc2ccccc2)n1 | -100* | 2% | -11% | -9% | -7 | -1%
COc1ccc(C(=O)CCC(=O)Nc2ccc(OC)c(Cl)c2)cc1 | x | x | x | -6%[46 µM] | x | x
CCOC(=O)C1=C(C)Nc2nnnn2C1c1c[nH]c2ccccc12 (stereo not given) | 1 | -10% | -19% | 5% | 4 | 5%

Assay outcomes (PubChem)
